Results filed as inconclusive are left out. A number with no mark means an inactive call. The call rests on the fitted dose curve; in most records, active means well fitted inhibition curve with a large enough effect; inconclusive means small, poorly fitted or top-dose-only effect; inactive means flat fitted curve, though single readings scatter.
Molecular target: Calcium and integrin-binding protein 1 (Homo sapiens) (UniProt Q99828)
Test: Primary qHTS for Identification of Calcium Integrin Binding Protein 1 (CIB1) Competitor (AID 1508620);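 further: GST tagged CIB1 binding a fluorescein labelled alphaIIb integrin peptide tracer; top concentration of the series differs between compounds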
Settings: CIB1-GST / FITC-alphaIIb peptide fluorescence polarization; series mostly up to 114 µM; activity change, negative = inhibition: at the top concentration
Summary of the method: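 Fluorescence polarization competition: CIB1-GST (1 uM final) preincubated with compound 15 min at room temperature, then FITC-labeled alphaIIb peptide (100 nM final) added for another 15 min. Polarization read at Ex 480/Em 540.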
On the % scale 0 is the no-effect control and ±100 the full control effect.

Calcium and integrin-binding protein 1 (Homo sapiens), sequence (Q99828 whole entry, looked up): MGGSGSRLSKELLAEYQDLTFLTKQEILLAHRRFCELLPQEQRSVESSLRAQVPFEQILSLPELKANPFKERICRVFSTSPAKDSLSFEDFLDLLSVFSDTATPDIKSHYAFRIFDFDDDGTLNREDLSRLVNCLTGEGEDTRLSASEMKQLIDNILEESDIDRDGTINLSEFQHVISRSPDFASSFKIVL

Structure (SMILES)	activity change, negative = inhibition
C[C@@H]1C[C@H]2O[C@@H]2/C=C\C=C\C(=O)Cc2c(Cl)c(O)cc(O)c2C(=O)O1	-11.2% [at 30.2 µM]
C/C=C(\C)C(=O)O[C@@H]1CC2[C@@H](CC=C3C[C@@H](O[C@H]4C[C@H](OC)[C@H](O[C@H]5C[C@H](OC)[C@H](O[C@@H]6O[C@H](C)[C@@H](O[C@H]7C[C@H](OC)[C@H](O[C@@H]8O[C@H](CO)[C@@H](O)[C@H](O)[C@H]8O)[C@@H](C)O7)[C@H](OC)[C@H]6O)[C@@H](C)O5)[C@@H](C)O4)CC[C@@]32C)[C@@]2(O)CC[C@H](C(C)=O)[C@@]12C (some centres undefined)	2.76% [at 12.4 µM]
C=C(CCC1=C(C)[C@H]2[C@H](CC3[C@@H]4CC=C5C[C@@H](O)C[C@@H](O)[C@]5(C)C4[C@H](O)C[C@@]32C)O1)CO[C@@H]1O[C@H](CO)[C@@H](O)[C@H](O)[C@H]1O (some centres undefined)	-1.41% [at 30.2 µM]
C=CCC1=C[C@]2(OC)[C@H](C)[C@@H](c3ccc(O)c(OC)c3)O[C@]2(OC)CC1=O	1.95% [at 57.7 µM]
CCC1C(=O)N(C)c2cnc(Nc3ccc(C(=O)NC4CCC(N5CCN(CC6CC6)CC5)CC4)cc3OC)nc2N1C(C)C (centres undefined)	-5.09%
Cc1cc(NC(=O)Nc2ccc(F)c(F)c2)n(-c2ccccc2)n1	-0.0423%
COC1C(=O)CCC2(CO2)C1(O)C1(C)OC1CC=C(C)C (centres undefined)	-13%
Cc1ccc(F)cc1C(=O)Nc1ccc(C(=O)N2Cc3cccn3Cc3ccccc32)c(Cl)c1	1.73%
COc1cc(-c2ncn(/C=C\C(=O)OC(C)C)n2)cc(C(F)(F)F)c1	2.33%
O=C(c1cc2c(cc1F)OC(c1ccc(F)cc1)(c1ccc(Cl)cc1Cl)O2)N1CCOCC1 (centres undefined)	3.44%
O=C1NC(Cc2ccccc2)C(=O)N2CCCC12 (centres undefined)	-5.51%
COC(=O)C[C@H]1C(C)(C)[C@H](OC(=O)C(C)C)[C@@]2(O)C(=O)[C@]1(C)C1CC[C@]3(C)C(CC(=O)O[C@H]3c3ccoc3)[C@]13O[C@@H]32 (some centres undefined)	2.94% [at 30.2 µM]
CC(=O)O[C@H]1CC[C@@]2(C)C(CC[C@@H](C)[C@]23Cc2c(O)cc4c(c2O3)CN([C@@H](CCC(=O)O)C(=O)O)C4=O)C1(C)C (some centres undefined)	1.44% [at 57.7 µM]
COc1cc2c(NC3CCN(CC4CCCCC4)CC3)nc(N3CCCN(C(C)C)CC3)nc2cc1OCCCN1CCCCC1	-1.55%
COc1ccc(/C=C/C(=O)O[C@H]2[C@H](O[C@H]3[C@@H]4C=CO[C@@H](O[C@@H]5O[C@H](CO)[C@@H](O)[C@H](O)[C@H]5O)[C@@H]4[C@@]4(CO)O[C@@H]34)O[C@@H](C)[C@H](O)[C@H]2OC(C)=O)cc1	0.524% [at 30.2 µM]
CCC(COC)n1nnc2c(Nc3ccc(OC)cc3C)nc(C)cc21 (centres undefined)	-0.591%
C=C[C@]1(C)C=C2CCC3C(C)(CCC[C@@]3(C)C(=O)O)C2CC1 (some centres undefined)	2.03% [at 57.7 µM]
CO[C@H]1/C=C/C=C/C=C/C[C@H](OC(=O)[C@@H](C)NC(=O)C2CCCCC2)[C@H](C)[C@@H](O)/C(C)=C/CCc2cc(O)cc(c2)NC(=O)C1	-10% [at 30.2 µM]
O=C(O[C@H]1[C@@H]2C[C@@H]3OC[C@](O)([C@@H]1Cl)[C@H]2C(O[C@@H]1O[C@H](CO)[C@@H](O)[C@H](O)[C@H]1O)O3)c1ccc(O)c(O)c1 (some centres undefined)	-8.36% [at 57.7 µM]
C=C1C[C@]23C[C@H]1CC[C@H]2C1=C[C@H]2OC(=O)[C@@](C)([C@H]1[C@@H]3C(=O)O)[C@H]2O	-10.1% [at 57.7 µM]
CCC(C)/C=C(C)/C=C/c1cc2c(cn1)C(=O)C(C)(OC(C)=O)C(O)=C2Cl (centres undefined)	-5.22% [at 57.7 µM]
CN(C)CC1CCOC1(c1ccccc1)c1ccccc1 (centres undefined)	1.07% [at 30.2 µM]
c1cn2cc(-c3ccc4cn[nH]c4c3)nc(Nc3ccc(N4CCOCC4)cc3)c2n1	-1.1%
CC(C)C(C#N)O[C@@H]1O[C@H](CO[C@@H]2O[C@@H](C)[C@H](O)[C@@H](O)[C@H]2O)[C@@H](O)[C@H](O)[C@H]1O (some centres undefined)	-1.09% [at 57.7 µM]
CC1(CCOC2OC(CO)C(O)C(O)C2O)CCC23OC2(C1)C(O)CC1C(C)(C(=O)O)CCCC13C (centres undefined)	-3.31% [at 57.7 µM]
COC(=O)CC1CC(c2ccc(O)cc2)=NO1 (centres undefined)	3.98%
CC1OC(OCC2OC(OC3CCC4(C)C(CCC5(C)C4CC=C4C6CC(C)(C)CCC6(C(=O)OC6OC(CO)C(O)C(O)C6O)CCC45C)C3(C)CO)C(O)C(O)C2O)C(O)C(O)C1O (centres undefined)	-6.51% [at 30.2 µM]
C/C1=C\CC[C@H](C)CCO[C@@H]2O[C@H](CO[C@@H]3OC[C@](O)(COC1=O)[C@H]3O)[C@@H](O)[C@H](O)[C@H]2O	-1.3% [at 57.7 µM]
C=C(C)C1Cc2cc(C(=O)OC3OC(CO)C(O)C(O)C3O)ccc2O1 (centres undefined)	-1.89% [at 57.7 µM]
